Source: paper PMC4552634, “A New Set of Chemical Starting Points with Plasmodium falciparum Transmission-Blocking Potential for Antimalarial Drug Discovery” (PLoS ONE, 2015)
Read-outs that look alike come from different tables or passages of the source. In all, about 13,000 compounds went through this assay and about 3,200 (25%) showed an effect of 50% or more. Some of the results follow.

System: P. falciparum stage V gametocytes
Set-up: BacTiter-Glo ATP luminescence viability of purified stage V gametocytes in 384-well plates, per cent inhibition versus DMSO
Conditions: 48 h, 5 µM, inhibitor

Row | Compound | % Inhibition (% Inhibition) [%] | % Inhibition [%]
1 | COc1cccc(-c2csc(C(=O)NC3CCCCN(Cc4ccc(C(C)(C)C)cc4)C3)c2)c1 (stereo not drawn) [TCMDC-134469] |  | -86.38
2 | Oc1ccc(Nc2nc(NCc3ccccc3)c3ccccc3n2)cc1 [TCMDC-125641] |  | -47.6
3 | COc1ccccc1CCNc1nc(C)cc(N[C@@H](Cc2ccccc2)C(=O)NCc2cccc(F)c2)n1 [TCMDC-134893] |  | 92.55
4 | CN(C)CCOc1cc(NC(=O)/C=C/c2cccc3ccccc23)ccc1I [TCMDC-139119] |  | 42.15
5 | COc1ccc(CN(C)CCCc2ccc(NC(=O)Cc3ccc4nc(-c5ccccc5)ccc4c3)cc2)cc1OC [TCMDC-131845] |  | 17.3
6 | COc1ccc(CNCc2ccc(F)cc2)cc1-c1ccc(S(=O)(=O)NCCN2CCCC2)c(C)c1 [TCMDC-132224] |  | 105.7
7 | O=C(/C=C/C=C/c1ccccc1)NCCCCCN1CCC(c2c[nH]c3ccccc23)CC1 [TCMDC-139216] |  | 106.6
8 | COc1ccc(OCCCCON2C(N)=NC(N)=NC2(C)C)cc1 [TCMDC-131732] |  | 29.82
9 | CC(=O)Oc1cc(OCc2ccccc2)c(OC(C)=O)c(OCc2ccccc2)c1 [TCMDC-123938] |  | -24.96
10 | CN(C)CCN(C)Cc1ccc(-c2cccc(NC(=O)c3cccc(C#N)c3)c2)cc1 [TCMDC-132651] |  | -77.89
11 | COc1ccc(NC(=O)[C@H](Cc2ccccc2)Nc2cc(C)nc(NCCc3ccccc3OC)n2)cc1 [TCMDC-134801] |  | 16.26
12 | O=[N+]([O-])c1ccc(-n2nc(Cc3ccccc3)n(Cc3cccc(F)c3)c2=S)c(C(F)(F)F)c1 [TCMDC-135486] |  | 73.39
13 | COc1cc2nc(N3CCC(CNC(=O)c4cc(Br)c(Br)s4)CC3)nc(N)c2cc1OC.O=C(O)C(F)(F)F [TCMDC-138213] |  | -9.659
14 | COc1ccccc1N=C1SC(=Cc2cn(CC(=O)N3CCCc4ccccc43)c3ccccc23)C(=O)N1C1CCCCC1 [TCMDC-124809] |  | 13.24
15 | COc1ccc2nccc([C@@H](O)CN3CCC(NCCOc4ccc(F)cc4[N+](=O)[O-])CC3)c2c1 [TCMDC-140659] |  | -1.987
16 | Cc1cc(N(C)C2CCN(CC3CCCCC3)C2)nc(Nc2ccc(Br)cc2)n1 (stereo not drawn) [TCMDC-137023] |  | -48.72
17 | C=CCN1C(=O)C(=Cc2cc(Br)ccc2O)SC1=Nc1ccccc1 [TCMDC-124119] |  | 53.26
18 | Oc1ccc(CCCNc2nc(NCc3cccc4ccccc34)nc(NC3CCNCC3)n2)cc1 [TCMDC-133392] |  | 57.4
19 | CCOC(=O)c1ccc(-c2cnc(N)c(-c3nc4c(C)cccc4[nH]3)c2)cc1 [TCMDC-135560] |  | 19.55
20 | O=C(Nc1ccc(OC2CCN(Cc3ccsc3)C2)c(Cl)c1)c1ccco1 (stereo not drawn) [TCMDC-133950] |  | 41.88
21 | CCOc1cc(C(=O)Nc2ccc(-c3nc4ccccc4[nH]3)cc2)cc(OCC)c1OCC [TCMDC-125676] |  | -48.5
22 | N#Cc1cccc(NC(=O)Nc2cccc(OC3CCN(Cc4ccccc4)CC3)c2)c1 [TCMDC-139545] |  | 11.02
23 | Cc1ccc(NC(=O)c2ccc3nccnc3c2)cc1OC1CCN(Cc2ccc(F)cc2)CC1 [TCMDC-133748] |  | -13.13

Row | Compound | % Inhibition (% Inhibition) [%] | % Inhibition [%]
24 | CCOc1ccc2c(c1)OC(c1ccccc1)(C(F)(F)F)NC2=O (stereo not drawn) [TCMDC-123632] |  | 18.25
25 | COC(=O)c1ccc(CC(C)NCC(O)c2cccc(C(F)(F)F)c2)cc1 (stereo not drawn) [TCMDC-131435] | 22.12 | 
26 | O=C(NCC1CCC(C(=O)NC2CCCc3ccccc32)CC1)c1ccc(O)c(-c2ccc(Cl)c(Cl)c2)c1 (stereo not drawn) [TCMDC-140891] |  | 17.3
27 | CC(=O)Nc1ccc(CN(C)C2CCN(c3cc(NC(=O)c4cccc(C)c4)ccn3)CC2)cc1 [TCMDC-134982] |  | -8.957
28 | CS(=O)(=O)Nc1ccc2[nH]cc(C3CCN(CC4CCC(NC(=O)/C=C/c5ccc(Cl)c(Cl)c5)CC4)CC3)c2n1 (stereo not drawn) [TCMDC-140088] |  | 4.239
29 | Cc1cc(O)c(-c2cc(C(=O)Nc3cccnc3)[nH]n2)cc1C [TCMDC-124307] |  | 6.508
30 | CCN(CCCN1CCCCC1)c1cc(C)nc(Nc2ccc(C)c(F)c2)n1 [TCMDC-132437] |  | 25.13
31 | Cc1cccc2[nH]c(-c3cccc(-c4ccc(NC(=O)C(C)C(=O)NC(C)C)cc4)c3)nc12 (stereo not drawn) [TCMDC-132149] |  | -14.66
32 | O=C(Nc1ccc(-c2ccccc2)c(OCCN2CCNCC2)c1)c1ccc(-c2ccc(Cl)cc2)cc1 [TCMDC-138818] |  | 100.4
33 | Nc1nc(N)c2cc(NC(=O)c3ccc(Cl)c(Cl)c3)ccc2n1 [TCMDC-141982] |  | 63.61
34 | COc1ccc(-c2cccc(NC(=O)c3ccccc3)c2)cc1CN1CCCN(C)CC1 [TCMDC-132627] |  | 80.03
35 | CCCC(C)Nc1nc(C)cc(N[C@@H](Cc2ccccc2)C(=O)NCc2ccc(C)cc2)n1 (stereo partly drawn) [TCMDC-134894] |  | -11.47
36 | O=C(NCCCCN1CCC(c2ccc(C(F)(F)F)cc2C(F)(F)F)CC1)c1ccc(NC(=O)c2ccc(Cl)cc2)cc1 [TCMDC-138343] |  | -51.81
37 | CN1CCN(c2ccnc3ccc(NC(=O)Nc4c(Cl)cccc4Cl)cc23)CC1 [TCMDC-139352] |  | -27.77
38 | CCc1ccc(S(=O)(=O)Nc2ccc(CCN(C)C3CCN(C)CC3)cc2)cc1 [TCMDC-134082] |  | 40.08
39 | Cn1nc(-c2ccccc2F)c2cc(C(=O)NC3CCN(Cc4ccccc4)CC3)sc21 [TCMDC-123582] |  | 63.05
40 | Cc1cccc(Nc2nc(N)c3ccccc3n2)c1.Cl [TCMDC-123639] |  | -2.53
41 | COc1ccc(OC)c(NC(=O)C2c3ccccc3C(=O)N(CC(C)C)C2c2cccs2)c1 (stereo not drawn) [TCMDC-124759] |  | 26.61
42 | O=C(Cn1c(CCc2cccc(F)c2F)nc(=O)c2ccccc21)N(CCCN1CCCC1)Cc1ccc(-c2ccc(C(F)(F)F)cc2)cc1 [TCMDC-141055] |  | 113.5
43 | CS(=O)(=O)Nc1cccc(-c2cnc3[nH]cc(-c4ccc(CCC(=O)O)cc4)c3c2)c1 [TCMDC-136222] |  | -32.54
44 | CCCC(C)NC(=O)[C@H]1CNCCN1C(=O)CCCc1ccccc1 (stereo partly drawn) [TCMDC-141270] |  | 1.864
45 | Cc1ccccc1OCCCN1CCN(CC(c2ccc(F)cc2)N2CCN(C(C)C)CC2)CC1 (stereo not drawn) [TCMDC-135492] |  | -21.14
46 | c1cc(CNCC2CCN(CC3CCCCC3)CC2)cc(-n2ccnc2)c1 [TCMDC-141675] |  | 21.38

Row | Compound | % Inhibition (% Inhibition) [%] | % Inhibition [%]
47 | O=C(NC1CCN(c2ccnc3cc(Cl)ccc23)C1)c1cccc(F)c1 (stereo not drawn) [TCMDC-133656] |  | 0.5042
48 | CC1(C)N=C(N)N=C(N)N1OCCc1ccccc1 [TCMDC-131597] |  | -4.135
49 | COc1ccc(C(=O)CCC(=O)N(Cc2ccc(-c3ccc(CNCCc4ccccc4)cn3)cc2)C(C)CN(C)C)cc1F (stereo not drawn) [TCMDC-141554] |  | 109.3
50 | NCCNc1ccc([N+](=O)[O-])cc1C(=O)Nc1cccc(Cl)c1 [TCMDC-123690] |  | 33.32
51 | O=C(Nc1cccnc1)c1ccc(-c2cc3ccncc3cc2OC2CCNCC2)s1 [TCMDC-134228] |  | 62.63
52 | CC(=O)Nc1ccc(S(=O)(=O)Nc2ccc(Nc3nc(C)cc(N4CCCCC4)n3)cc2)cc1 [TCMDC-124950] |  | -6.943
53 | Cc1[nH]c2ccccc2c1CC1CCN(CC2CCN(C(=O)/C=C/c3ccc(Cl)c(Cl)c3)CC2)CC1 [TCMDC-140128] |  | -40.98
54 | CS(=O)(=O)NCCCNCc1cccc(-c2cccc(-c3nc4cc(C(F)(F)F)ccc4[nH]3)c2)c1.O=C(O)C(F)(F)F [TCMDC-133086] |  | -10.1
55 | Cc1cccc2[nH]c(-c3ccc(-c4cccc(CNCCCN5CCCC5=O)c4)cc3)nc12 [TCMDC-132758] |  | 19.9
56 | O=C(NC1CCN(Cc2ccc(Cl)cc2)CC1)c1cn(-c2ccccc2)nc1-c1cccnc1 [TCMDC-125254] |  | -34.02
57 | O=C(Nc1cccc(CN2CCCN(Cc3ccc(O)cc3)CC2)c1)c1cc(F)cc(F)c1 [TCMDC-141881] |  | 2.179
58 | COC(=O)c1ccc(-c2ccc(C(=O)NCC3CCN(c4nc(N)c5cc(OC)c(OC)cc5n4)CC3)cc2)cc1 [TCMDC-138721] |  | 127
59 | N#Cc1cccc(C(=O)Nc2ccc(-c3cccc(CN4CCCC4)c3)cc2)c1 [TCMDC-132674] |  | 97.51
60 | CSC1=NC(=Nc2ccccc2C)C2(CCC(C(C)(C)C)CC2)N1c1ccccc1Cl (stereo not drawn) [TCMDC-124136] |  | 53.76
61 | COc1ccc2nccc([C@@H](O)CN3CCC(NC(=O)c4ccc(OC)c(N)c4)CC3)c2c1 [TCMDC-140772] |  | 8.441
62 | O=C(Nc1ccc(-c2nc3ccccc3[nH]2)cc1)c1ccc([N+](=O)[O-])s1 [TCMDC-123726] |  | 9.602
63 | CCCN1CCC(NCc2cn(C)nc2-c2ccc(Oc3ccccc3)cc2)CC1 [TCMDC-124676] |  | 46.58
64 | Cc1cc(N2CCC(C)CC2)nc2cc(O)ccc12 [TCMDC-124413] |  | -4.047
65 | COc1ccc(NC(=O)/C=C/c2cc(Br)ccc2F)cc1OCCN(C(C)C)C(C)C [TCMDC-140668] |  | -43.25
66 | CC(C)CNc1c2c(nc3cnn(-c4c5c(nc6cn[nH]c46)CCCC5)c13)CCCC2 [TCMDC-131555] |  | -4.273
67 | CCOc1cc(C)ccc1C1CCN(CCCCNC(=O)c2ccc(-c3ccc(Cl)cn3)cc2)CC1 [TCMDC-138562] |  | -60.76
68 | CN1CCCC(CN2CCN(Cc3ccc(-c4ccc(-c5nc6ccc(F)cc6[nH]5)cc4)cc3)CC2)C1 (stereo not drawn) [TCMDC-133908] |  | 90.06
69 | CCn1c(Cc2ccccc2)nnc1Sc1ccc([N+](=O)[O-])c(C#N)c1 [TCMDC-135236] |  | 79.04
